# According to PubChem BioAssay (NCATS):
# Inconclusive results are not listed. The source made the active and inactive calls. Unless noted, calls come from the whole dose curve; as a rule, active = well fitted inhibition curve with a large enough effect; inconclusive = small, poorly fitted or top-dose-only effect; inactive = flat fitted curve, though single readings scatter.
# Legend:
# [1] = qHTS drug screen for cell cycle checkpoint inhibitors in PARPi-resistant BRCA-mutant ovarian cancer cell lines. (AID 1963452; calls by dose curve); details: PEO1/OlaR viability, CellTiter-Glo luminescence, 96 h, stronger effect = lower value
# Outline: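 PEO1, PEO4 and PEO1/OlaR ovarian cancer cells, 600 per well, exposed 96 h at 37C to a dilution series. Viability read by CellTiter-Glo luminescence, normalized to DMSO and empty wells; activity summarized as Z-AUC.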
# [2] = qHTS for identification of novel therapeutic agents for treatment of microphthalmiaassociated transcription factor (MiT) renal cell carcinoma (RCC) (AID 1963991; calls by dose curve; note: potency is the fitted concentration of half-maximal effect); details: CellTiter-Glo, 48 h; for z-score: stronger effect = lower value
# Outline: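 Three TFE3-fusion RCC lines (UOK109, UOK124, UOK145), 500 cells/well in complete medium, were treated with MIPE 4.0 compounds for 48 hours at 37 C. Viability was by CellTiter-Glo luminescence, normalized to DMSO (100%) and empty wells (0%); curves fitted over 11 concentrations.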
# [3] = qHTS profiling for inhibitors of Plasmodium falciparum proliferation (AID 504749);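 note: 0% = DMSO vehicle and full inhibition = artemisinin control; nearly all actives have a fitted effect of over 60% in size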; details: P. falciparum in erythrocytes, SYBR Green DNA, 72 h, at 28.7 µM (top of the series)
# Outline: (§1)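 Readout was DNA-dye fluorescence from lysed cultures, ex 485/em 535 nm. Parasitized red cells had grown 72 h with compound; data scaled between 0.29 uM artemisinin and DMSO wells and corrected using vehicle-only plates.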
# 3D7 = test: as above; details: P. falciparum in erythrocytes, SYBR Green DNA, 72 h; series mostly up to 28.7 µM
# Outline: as §1
# 7G8 = test: as above; details: P. falciparum in erythrocytes, SYBR Green DNA, 72 h; series mostly up to 28.7 µM
# Outline: as §1
# AA1029 = test: as above; details: P. falciparum in erythrocytes, SYBR Green DNA, 72 h; series mostly up to 28.7 µM
# Outline: as §1
# AS120 = test: as above; details: P. falciparum in erythrocytes, SYBR Green DNA, 72 h; series mostly up to 28.7 µM
# Outline: as §1
# ATS189 = test: as above; details: P. falciparum in erythrocytes, SYBR Green DNA, 72 h; series mostly up to 28.7 µM
# Outline: as §1
# ATS95 = test: as above; details: P. falciparum in erythrocytes, SYBR Green DNA, 72 h; series mostly up to 28.7 µM
# Outline: as §1
# C2A = test: as above; details: P. falciparum in erythrocytes, SYBR Green DNA, 72 h; series mostly up to 28.7 µM
# Outline: as §1
# CP185 = test: as above; details: P. falciparum in erythrocytes, SYBR Green DNA, 72 h; series mostly up to 28.7 µM
# Outline: as §1
# CP191 = test: as above; details: P. falciparum in erythrocytes, SYBR Green DNA, 72 h; series mostly up to 28.7 µM
# Outline: as §1
# CP192 = test: as above; details: P. falciparum in erythrocytes, SYBR Green DNA, 72 h; series mostly up to 28.7 µM
# Outline: as §1
# CP194 = test: as above; details: P. falciparum in erythrocytes, SYBR Green DNA, 72 h; series mostly up to 28.7 µM
# Outline: as §1
# CP201 = test: as above; details: P. falciparum in erythrocytes, SYBR Green DNA, 72 h; series mostly up to 28.7 µM
# Outline: as §1
# CP211 = test: as above; details: P. falciparum in erythrocytes, SYBR Green DNA, 72 h; series mostly up to 28.7 µM
# Outline: as §1
# CP215 = test: as above; details: P. falciparum in erythrocytes, SYBR Green DNA, 72 h; series mostly up to 28.7 µM
# Outline: as §1
# CP217 = test: as above; details: P. falciparum in erythrocytes, SYBR Green DNA, 72 h; series mostly up to 28.7 µM
# Outline: as §1
# CP237 = test: as above; details: P. falciparum in erythrocytes, SYBR Green DNA, 72 h; series mostly up to 28.7 µM
# Outline: as §1
# [4] = measured here: PEO1 parental Z-AUC
# [5] = TFE3-RCC UOK109 viability, measured here: UOK109 Z-AUC
# [6] = TFE3-RCC viability, measured here: UOK124 Z-AUC
# [7] = TFE3-RCC viability, measured here: UOK145 Z-AUC
compound,measurement,setting,value
COc1ccc(-c2nc3ccc(C4=NNC(=O)CC4C)cc3[nH]2)cc1 (centres undefined),Z-AUC,[1],-0.406 (inactive)
same,Z-AUC,[1]; [4],-0.248
same,Z-AUC,[1]; measured here: PEO4 Z-AUC,0.0118
same,z-score,[2]; [5],0.403
same,z-score,[2]; [6],0.3
same,z-score,[2]; [7],0.145
CN1C(=O)C[C@H](C(=O)N[C@@H](Cc2cnc[nH]2)C(=O)N2CCC[C@@H]2C(N)=O)NC1=O,Z-AUC,[1],0.875 (inactive)
same,Z-AUC,[1]; [4],1.25
same,Z-AUC,[1]; measured here: PEO4 Z-AUC,1.02
same,z-score,[2]; [5],0.71
same,z-score,[2]; [6],0.308
same,z-score,[2]; [7],0.628
C#CCN(C)CC1=Cc2ccccc2Oc2ccccc21,Z-AUC,[1],-0.343 (inactive)
same,Z-AUC,[1]; [4],-0.493
same,Z-AUC,[1]; measured here: PEO4 Z-AUC,-0.09
same,z-score,[2]; [5],-0.41
same,z-score,[2]; [6],0.413
same,z-score,[2]; [7],-1.17
CN[C@H]1[C@@H](O[C@@H]2[C@H](O[C@@H]3[C@@H](O)[C@@H](O)[C@@H](N=C(N)N)[C@@H](O)[C@@H]3N=C(N)N)O[C@H](C)[C@@]2(O)C=O)O[C@@H](CO)[C@@H](O)[C@H]1O,z-score,[2]; [5],2.74
same,z-score,[2]; [6],1.27
same,z-score,[2]; [7],2.73
Cc1cn([C@@H]2C[C@@H](O)[C@H](CO)O2)c(=O)[nH]c1=O,Z-AUC,[1],0.721 (inactive)
same,Z-AUC,[1]; [4],0.778
same,Z-AUC,[1]; measured here: PEO4 Z-AUC,0.771
same,z-score,[2]; [5],0.973
same,z-score,[2]; [6],1.9
same,z-score,[2]; [7],0.117
CCOC(=O)[C@H]1O[C@H]1C(=O)N[C@@H](CC(C)C)C(=O)NCCC(C)C,z-score,[2]; [5],0.719
same,z-score,[2]; [6],0.357
same,z-score,[2]; [7],0.572
C[C@H]1COC2=C1C(=O)C(=O)c1c2ccc2c1CCCC2(C)C,Z-AUC,[1],1.69 (inactive)
same,Z-AUC,[1]; [4],1.64
same,Z-AUC,[1]; measured here: PEO4 Z-AUC,1.41
same,z-score,[2]; [5],-0.0604
same,z-score,[2]; [6],-0.0946
same,z-score,[2]; [7],-0.271
O=C(O)C1=CC(O)C(O)[C@H](O)C1 (some centres undefined),Z-AUC,[1],1.17 (inactive)
same,Z-AUC,[1]; [4],1.52
same,Z-AUC,[1]; measured here: PEO4 Z-AUC,1.23
same,z-score,[2]; [5],1.04
same,z-score,[2]; [6],0.866
same,z-score,[2]; [7],0.319
Cc1cc2c(cc1C1(c3ccc(C(=O)O)cn3)CC1)C(C)(C)CCC2(C)C,Z-AUC,[1],-0.226 (inactive)
same,Z-AUC,[1]; [4],0.647
same,Z-AUC,[1]; measured here: PEO4 Z-AUC,0.601
same,z-score,[2]; [5],1.13
same,z-score,[2]; [6],-2.74
same,z-score,[2]; [7],0.66
C[C@H](c1ccc(F)cc1CCCC(=O)O)N(c1cc(F)ccc1F)S(=O)(=O)c1ccc(Cl)cc1,Z-AUC,[1],-0.634 (inactive)
same,Z-AUC,[1]; [4],-0.271
same,Z-AUC,[1]; measured here: PEO4 Z-AUC,-0.797
same,z-score,[2]; [5],0.174
same,z-score,[2]; [6],-0.0423
same,z-score,[2]; [7],-0.497
CCCCOCCOc1nc(-c2ccc(C(=O)O)c(F)c2)sc1C,Z-AUC,[1],1.12 (inactive)
same,Z-AUC,[1]; [4],0.866
same,Z-AUC,[1]; measured here: PEO4 Z-AUC,0.696
same,z-score,[2]; [5],1.12
same,z-score,[2]; [6],0.152
same,z-score,[2]; [7],0.316
CN(C)CCN(C)C(=O)c1ccc(NC(=O)Nc2ccc(-c3nc(N4CCOCC4)c4ccn(CC(F)(F)F)c4n3)cc2)cc1,Z-AUC,[1],-1.1 (inactive)
same,Z-AUC,[1]; [4],-1.35
same,Z-AUC,[1]; measured here: PEO4 Z-AUC,-1.82
same,Potency,"[2]; TFE3-RCC UOK109 viability, active = Z-AUC below -0.8 in all three lines",1320 nM (active)
same,z-score,[2]; [5],-2.71
same,z-score,[2]; [6],-3.06
same,z-score,[2]; [7],-1.67
COc1ccnc(CS(=O)c2nc3ccc(OC(F)F)cc3[nH]2)c1OC (centres undefined),Z-AUC,[1],1.71 (inactive)
same,Z-AUC,[1]; [4],1.02
same,Z-AUC,[1]; measured here: PEO4 Z-AUC,1.19
same,"activity, negative = inhibition",[3]; parasite line A,-7.9% (inactive)
same,"activity, negative = inhibition",[3]; parasite line B,-10.6% (inactive)
same,Potency,3D7,inactive
same,Potency,7G8,inactive
same,Potency,AA1029,inactive
same,Potency,AS120,inactive
same,Potency,ATS189,inactive
same,Potency,ATS95,inactive
same,Potency,C2A,inactive
same,outcome,CP185,inactive
same,outcome,CP191,inactive
same,Potency,CP192,inactive
same,Potency,CP194,inactive
same,Potency,CP201,inactive
same,Potency,CP211,inactive
same,Potency,CP215,inactive
same,Potency,CP217,inactive
same,Potency,CP237,inactive
CCN1C[C@H](C)n2c(c(O)c3c(=O)n(Cc4ccc(F)c(Cl)c4)nc(C(=O)NC)c32)C1=O,z-score,[2]; [5],0.808
same,z-score,[2]; [6],0.545
same,z-score,[2]; [7],2.87
C=CC[N+]1([C@H]2C[C@H]3[C@@H]4CC[C@H]5C[C@H](O)[C@@H](N6CCOCC6)C[C@]5(C)[C@@H]4CC[C@]3(C)[C@H]2OC(C)=O)CCCC1,z-score,[2]; [5],0.798
same,z-score,[2]; [6],0.675
same,z-score,[2]; [7],0.368
